# Unmarked numbers belong to inactive results. Results filed as inconclusive are left out. Where a call stands in place of a potency, no number is given. Active and inactive are the calls of the source. Calls follow the shape of the dose curve; as a rule, active = well fitted curve in the direction sought with a large enough effect in the repeat runs; inconclusive = weak or mixed curves; inactive = no such curve, though single readings can be large; an effect the other way counts as inactive or inconclusive.
# What was measured:
# [1] = A CellTox Green Cytotoxicity Assay to monitor cytotoxicity in HEK293 cells - 32 hour (AID 1224881); also: nearly all actives have a fitted effect of over 40% in size; also: potency is read from the fitted curve at half-maximal effect
# Procedure, shortened: (§1)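 Cytotoxicity was tracked continuously in HEK293 cells by a DNA-binding dye excluded from viable cells. Compounds were transferred in DMSO 5 h after seeding; fluorescence was recorded at intervals up to 40 h.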
# [2] = A CellTox Green Cytotoxicity Assay to monitor cytotoxicity in HepG2 cells - 0 hour (AID 1224882); also: nearly all actives have a fitted effect of over 35% in size
# Procedure, shortened: (§2)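 Real-time, homogeneous cytotoxicity readout: dead-cell DNA staining by CellTox Green in HepG2 monolayers, fluorescence measured at timed intervals up to 40 h of continuous compound exposure.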
# [3] = A CellTox Green Cytotoxicity Assay to monitor cytotoxicity in HepG2 cells - 32 hour (AID 1224883); also: nearly all actives have a fitted effect of over 50% in size; also: potency is read from the fitted curve at half-maximal effect
# Procedure, shortened: as §2
# [4] = A CellTox Green Cytotoxicity Assay to monitor cytotoxicity in HEK293 cells - 8 hour (AID 1224884); also: nearly all actives have a fitted effect of over 35% in size; also: potency is read from the fitted curve at half-maximal effect
# Procedure, shortened: as §1
# [5] = qHTS RealTime-Glo MT Cell Viability Assay in HepG2 cells - 16 hour (AID 1224885); also: nearly all actives have a fitted effect of over 50% in size; also: potency is read from the fitted curve at half-maximal effect
# Procedure, shortened: (§3)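 Viability was tracked continuously by NanoLuc luminescence from prosubstrate reduced by living HepG2 cells, at successive time points over 40 h of compound exposure. Cells with reagent were preincubated 5 h at 37 °C before compound addition.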
# [6] = qHTS RealTime-Glo MT Cell Viability Assay in HEK293 cells - 24 hour (AID 1224886); also: nearly all actives have a fitted effect of over 50% in size; also: potency is read from the fitted curve at half-maximal effect; as to activity change, negative = cytotoxicity: top concentration of the series differs between compounds
# Procedure, shortened: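 Viability tracked continuously by luminescence as live cells reduce a prosubstrate for NanoLuc; HEK293 cells preincubated 5 h, compound-treated at 37 C, and read at 0, 8, 16, 24, 32 and 40 h.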
# [7] = qHTS RealTime-Glo MT Cell Viability Assay in HEK293 cells - 8 hour (AID 1224887); also: nearly all actives have a fitted effect of over 50% in size; also: potency is read from the fitted curve at half-maximal effect; as to activity change, negative = cytotoxicity: top concentration of the series differs between compounds
# Procedure, shortened: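 Nonlytic bioluminescent viability monitoring. HEK293 at 600 cells/well with reagent; 5 h settle; compound transfer by pintool; plates held at 37 C and read at set time points.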
# [8] = A CellTox Green Cytotoxicity Assay to monitor cytotoxicity in HEK293 cells - 16 hour (AID 1224888); also: nearly all actives have a fitted effect of over 35% in size; also: potency is read from the fitted curve at half-maximal effect
# Procedure, shortened: as §1
# [9] = A CellTox Green Cytotoxicity Assay to monitor cytotoxicity in HepG2 cells - 8 hour (AID 1224890); also: nearly all actives have a fitted effect of over 45% in size; also: potency is read from the fitted curve at half-maximal effect
# Procedure, shortened: as §2
# [10] = qHTS RealTime-Glo MT Cell Viability Assay in HepG2 cells - 0 hour (AID 1224889); also: nearly all actives have a fitted effect of over 50% in size; also: potency is read from the fitted curve at half-maximal effect
# Procedure, shortened: as §3
Compound,Potency [1],Potency [2],Potency [3],Potency [4],Potency [5],Potency [6],Potency [7],Potency [8],Potency [9],Potency [10],cytotoxicity [2],"activity change, negative = cytotoxicity [10]"
CCOP(=S)(OCC)SCS(=O)(=O)C(C)(C)C,inactive,inactive,inactive,inactive,inactive,inactive,inactive,inactive,inactive,–,–,–
COS(=O)(=O)c1ccc(C)cc1,inactive,inactive,inactive,inactive,inactive,inactive,inactive,inactive,inactive,inactive,–,–
S=C=Nc1cccc2ccccc12,inactive,inactive,inactive,inactive,inactive,inactive,21.7 µM (active),inactive,–,–,–,–
CN(C)S(=O)(=O)N(SC(F)(Cl)Cl)c1ccccc1,4.9 µM (active),inactive,5.49 µM (active),inactive,15.5 µM (active),4.36 µM (active),9.77 µM (active),19.5 µM (active),–,–,–,–
O=c1[nH]c2ccccc2n1CCCN1CCC(n2c(=O)[nH]c3cc(Cl)ccc32)CC1,inactive,inactive,21.3 µM (active),inactive,inactive,9.52 µM (active),9.52 µM (active),inactive,inactive,inactive,–,–
CCCCCCCCCCCCBr,inactive,inactive,inactive,inactive,inactive,inactive,inactive,inactive,inactive,inactive,–,–
COP(N)(=S)OC,inactive,inactive,inactive,inactive,inactive,inactive,inactive,inactive,inactive,inactive,–,–
CCCSP(=O)(OCC)SCCC,inactive,inactive,inactive,inactive,inactive,inactive,inactive,inactive,inactive,–,–,–
[Cl][Sn]([c]1ccccc1)([c]1ccccc1)[c]1ccccc1,1.65 µM (active),–,2.61 µM (active),2.33 µM (active),2.93 µM (active),0.262 µM (active),0.737 µM (active),2.33 µM (active),–,–,7.07% [at 15.8 µM],2.43% [at 15.8 µM]
O=C(O)C1C2CCC(O2)C1C(=O)O (stereo not drawn),inactive,inactive,inactive,inactive,inactive,inactive,inactive,inactive,inactive,inactive,–,–
C[C@@H]1CC[C@@]2(OC1)O[C@H]1[C@@H](O)[C@H]3[C@@H]4CC[C@H]5C[C@@H](O[C@@H]6O[C@H](CO)[C@H](O[C@@H]7O[C@H](CO)[C@@H](O)[C@H](O[C@@H]8OC[C@@H](O)[C@H](O)[C@H]8O)[C@H]7O[C@@H]7O[C@H](CO)[C@@H](O)[C@H](O[C@@H]8O[C@H](CO)[C@@H](O)[C@H](O)[C@H]8O)[C@H]7O)[C@H](O)[C@H]6O)[C@H](O)C[C@]5(C)[C@H]4CC[C@]3(C)[C@H]1[C@@H]2C,1.64 µM (active),inactive,11.6 µM (active),4.63 µM (active),18.4 µM (active),11.6 µM (active),6.55 µM (active),4.63 µM (active),13.1 µM (active),23.2 µM (active),–,–
N#CCCSCCC#N,inactive,inactive,inactive,inactive,inactive,inactive,inactive,inactive,–,inactive,–,–
ClCCN1CCOCC1,inactive,inactive,inactive,inactive,inactive,inactive,inactive,inactive,inactive,inactive,–,–
C=COCCCl,inactive,inactive,inactive,inactive,inactive,inactive,inactive,inactive,inactive,inactive,–,–
O=C(CCCN1CCC2(CC1)C(=O)NCN2c1ccccc1)c1ccc(F)cc1,inactive,inactive,inactive,inactive,inactive,10.7 µM (active),16.9 µM (active),–,–,–,–,–
Cc1ccc(CCl)cc1,inactive,inactive,inactive,inactive,inactive,inactive,inactive,inactive,inactive,inactive,–,–
Nc1c(Oc2ccccc2)cc(O)c2c1C(=O)c1ccccc1C2=O,inactive,inactive,inactive,inactive,inactive,21.3 µM (active),10.7 µM (active),inactive,inactive,inactive,–,–
CC(O)C#N (stereo not drawn),inactive,inactive,inactive,inactive,inactive,inactive,inactive,inactive,inactive,inactive,–,–
O=C(NC(=O)c1c(F)cccc1F)Nc1cc(Cl)c(OC(F)(F)C(F)F)c(Cl)c1,inactive,inactive,inactive,inactive,inactive,inactive,inactive,inactive,inactive,inactive,–,–
CNC(C)Cc1ccc2c(c1)OCO2 (stereo not drawn),inactive,inactive,inactive,inactive,inactive,inactive,inactive,inactive,–,inactive,–,–
CC(C)(C)OO,inactive,inactive,inactive,inactive,inactive,inactive,inactive,inactive,inactive,inactive,–,–

# From PubChem BioAssay (Tox21)
